Laboratory results published in PubChem BioAssay (EPA / NIEHS).
Inconclusive results are not listed. Calls of active or inactive are those of the source. Rule for the calls, unless noted: active = hit-call score of the fitted dose curve at least 0.9, where 1 is the maximum; inconclusive = response in the unintended direction; inactive = score below 0.9.

Tests used:
[1] = BSK_3C_VCAM1: BioMAP Diversity Plus: 3C Assay for Vascular cell adhesion molecule 1 (VCAM1) Biomarker Activity (AID 2282999; active = hit-call score of the fitted dose curve at least 0.9, where 1 is the maximum; inactive = score below 0.9); details: BioMAP 3C HUVEC, VCAM1 ELISA, cytokine-stimulated; actives raise or lower the signal
Method in brief: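 HUVEC primary cells, 24 h compound exposure; VCAM-1 by ELISA; gain/loss of signal fitted bidirectionally vs DMSO baseline.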

[2] = BSK_4H_Eotaxin3: BioMAP Diversity Plus: 4H Assay for Eotaxin 3 Biomarker Activity (AID 2283000; active = hit-call score of the fitted dose curve at least 0.9, where 1 is the maximum; inactive = score below 0.9;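 note: CCL26 protein level quantified by ELISA in parallel with SRB cytotoxicity check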); details: primary human endothelial cells (HUVEC); actives raise or lower the signal
Method in brief: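 Chemicals were added to human umbilical vein endothelium cultures, and Eotaxin-3 was quantified by ELISA at 24 h. Values were derived by bidirectional fitting with DMSO serving as negative control and activity baseline.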

[3] = target: human Peroxisome Proliferator-activated Receptor delta (PPARd), PPARD (gene 5467) (UniProt Q03181); assay: ATG_PPARd_TRANS: Attagene TRANS-FACTORIAL HepG2 Assay for human Peroxisome Proliferator-activated Receptor delta (PPARd) (AID 2283002)
Method in brief: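 Fluorescence from capillary electrophoresis of labelled RT-PCR reporter fragments gives the signal; DMSO sets baseline. Cells: HepG2 transiently carrying GAL4-UAS reporter units plus chimeric nuclear receptor-Gal4 proteins, exposed to chemicals for 24 h.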

[4] = read-out: Intercellular Adhesion Molecule 1 (ICAM1), ICAM1 (gene 3383); assay: BSK_3C_ICAM1: BioMAP Diversity Plus: 3C Assay for Intercellular Adhesion Molecule 1 (ICAM1) Biomarker Activity (AID 2283003; active = hit-call score of the fitted dose curve at least 0.9, where 1 is the maximum; inactive = score below 0.9); details: primary human endothelial cells (HUVEC); actives raise or lower the signal
Method in brief: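 Using DMSO as baseline, bidirectional curve fitting was applied to ICAM-1 ELISA signals from HUVEC in the 3C system, measured 24 h after compound addition.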

[5] = target: human Retinoic Acid Receptor beta (RARb), RARB (gene 5915) (UniProt P10826); assay: ATG_RARb_TRANS: Attagene TRANS-FACTORIAL HepG2 Assay for human Retinoic Acid Receptor beta (AID 2283004)
Method in brief: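 Transient transfection of HepG2 with multiple reporter units → chemical dosing, 24 h → total RNA isolation → RT with oligo(dT) → reporter-specific PCR, 6-FAM primer extension, HpaI digest → capillary electrophoresis. Positive direction vs DMSO control.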

[6] = target: Retinoic acid receptor alpha (Homo sapiens) (UniProt P10276); assay: ATG_RARa_TRANS: Attagene TRANS-FACTORIAL HepG2 Assay for human Retinoic Acid Receptor alpha (RARa) (AID 2283005)
Method in brief: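 HepG2 transiently transfected with multiplex GAL4-UAS reporter units including a human RARa–GAL4 chimera; 24 h compound exposure. Reporter mRNA quantified by RT-PCR, 6-FAM labeling and capillary electrophoresis; gain of signal versus DMSO.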

[7] = BSK_3C_Proliferation: Cell Proliferation Assessment in the BioMAP Diversity Plus: 3C Assay (AID 2283006; active = hit-call score of the fitted dose curve at least 0.9, where 1 is the maximum; inactive = score below 0.9;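 for AC50: potency may reflect either rise or fall in cell number versus DMSO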); details: primary human endothelial cells (HUVEC)
Method in brief: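 Measured here: sulforhodamine B (0.1%) staining of TCA-fixed sub-confluent umbilical vein endothelial cultures 48 h post-dosing, absorbance 560 nm. DMSO served as negative control and baseline; both signal gain and loss were modelled.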

[8] = target: Nuclear receptor subfamily 1 group I member 2 (Homo sapiens) (UniProt O75469); assay: ATG_PXR_TRANS: Attagene TRANS-FACTORIAL HepG2 Assay for human Pregnane X Receptor (PXR) (AID 2283008)
Method in brief: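 HepG2 transfected (FuGene 6) with GAL4-UAS reporter units + PXR-Gal4 chimera; dosed 24 h. Total RNA → oligo(dT) RT → PCR → 6-FAM primer extension → HpaI cut → CE. Gain-of-signal vs DMSO.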

[9] = target: human Retinoic Acid Receptor gamma (RARg), RARG (gene 5916) (UniProt P13631); assay: ATG_RARg_TRANS: Attagene TRANS-FACTORIAL HepG2 Assay for human Retinoic Acid Receptor gamma (RARg) (AID 2283009)
Method in brief: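 Gain-of-signal relative to DMSO is reported from fluorescent capillary electrophoresis of RT-PCR reporter products. These came from HepG2 cells expressing transfected RARg-GAL4 chimeras with UAS reporters, harvested 24 h after dosing.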

[10] = target: human RAR-related Orphan Receptor gamma (RORg), RORC (gene 6097) (UniProt P51449); assay: ATG_RORg_TRANS: Attagene TRANS-FACTORIAL HepG2 Assay for human RAR-related Orphan Receptor gamma (RORg) (AID 2283011)
Method in brief: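 First, HepG2 liver cells were transfected with GAL4-UAS-driven reporter constructs and the RORg-Gal4 fusion. Next, they were treated with chemical for 24 h. Finally, reporter mRNA was quantified by RT-PCR and capillary electrophoresis, with upward activity fitted against DMSO.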

[11] = target: Retinoic acid receptor RXR-alpha (Homo sapiens) (UniProt P19793); assay: ATG_RXRa_TRANS: Attagene TRANS-FACTORIAL HepG2 Assay for human Retinoid X Receptor alpha (RXRa) (AID 2283012)
Method in brief: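 Chimeric NR-GAL4 trans-activation in HepG2, 24 h treatment; reporter transcripts quantified by fluorescence on capillary electrophoresis, analysed for upward change from DMSO.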

[12] = target: human Retinoid X Receptor beta (RXRb), RXRB (gene 6257) (UniProt P28702); assay: ATG_RXRb_TRANS: Attagene TRANS-FACTORIAL HepG2 Assay for human Retinoid X Receptor beta (RXRb) (AID 2283013)
Method in brief: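 After a 24 h incubation with test chemical, transfected HepG2 cells carrying NR-Gal4 fusions and GAL4-UAS reporter transcription units yield RNA whose reporter cDNA is FAM-labelled, HpaI-cut and sized by capillary electrophoresis; increases over DMSO are scored.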

[13] = read-out: E-selectin (Homo sapiens) (UniProt P16581); assay: BSK_3C_Eselectin: BioMAP Diversity Plus: 3C Assay for Eselectin Biomarker Activity (AID 2283015; active = hit-call score of the fitted dose curve at least 0.9, where 1 is the maximum; inactive = score below 0.9;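 note: cell surface E-selectin protein quantified by ELISA 24 h after dosing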); details: primary human endothelial cells (HUVEC); actives raise or lower the signal
Method in brief: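 ELISA read-out of E-selectin on endothelial monolayers after 24 h chemical treatment. Human umbilical vein primary cells served as the system, with DMSO defining baseline activity for bidirectional fitting.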

[14] = read-out: Interleukin-1 alpha (IL1a), IL1A (gene 3552); assay: BSK_BE3C_IL1a: BioMAP Diversity Plus: BE3C Assay for Interleukin-1 alpha (IL1a) Biomarker Activity (AID 2283016; active = hit-call score of the fitted dose curve at least 0.9, where 1 is the maximum; inactive = score below 0.9); details: primary human bronchial epithelial cells; actives raise or lower the signal
Method in brief: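 Measured in human lung primary bronchial epithelial cells: IL-1a by ELISA at 24 h after dosing, with bidirectional fitting against DMSO.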

[15] = read-out: Monocyte Chemoattractant Protein-1 (MCP1), CCL2 (gene 6347); assay: BSK_3C_MCP1: BioMAP Diversity Plus: 3C Assay for Monocyte Chemoattractant Protein-1 (MCP1) Biomarker Activity (AID 2283017; active = hit-call score of the fitted dose curve at least 0.9, where 1 is the maximum; inactive = score below 0.9); details: primary human endothelial cells (HUVEC); actives raise or lower the signal
Method in brief: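 ELISA read-out of MCP-1 from human umbilical vein endothelial cell cultures harvested 24 h post-dosing. Gain or loss of signal was fitted relative to DMSO.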

[16] = read-out: Monocyte Chemoattractant Protein-1 (MCP1), CCL2 (gene 6347); assay: BSK_4H_MCP1: BioMAP Diversity Plus: 4H Assay for Monocyte Chemoattractant Protein-1 (MCP1) Biomarker Activity (AID 2283018; active = hit-call score of the fitted dose curve at least 0.9, where 1 is the maximum; inactive = score below 0.9); details: primary human endothelial cells (HUVEC); actives raise or lower the signal
Method in brief: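 Primary human umbilical vein endothelium is exposed to chemical for 24 h before MCP-1 is assayed by ELISA. Concentration-response fitted bidirectionally relative to DMSO.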

[17] = target: human Peroxisome Proliferator-activated Receptor alpha (PPARa), PPARA (gene 5465) (UniProt Q07869); assay: ATG_PPARa_TRANS: Attagene TRANS-FACTORIAL HepG2 Assay for human Peroxisome Proliferator-activated Receptor alpha (PPARa) (AID 2283001)
Method in brief: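 Transient HepG2 transfection, GAL4-UAS reporters, NR-Gal4 chimeras; 24 h compound exposure. Readout: reporter transcripts by RT-PCR, 6-FAM primer extension, HpaI digest, capillary electrophoresis. Positive direction vs DMSO baseline.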

[18] = target: human RAR-related Orphan Receptor beta (RORb), RORB (gene 6096) (UniProt Q92753); assay: ATG_RORb_TRANS: Attagene TRANS-FACTORIAL HepG2 Assay for human RAR-related Orphan Receptor beta (RORb) (AID 2283010)
Method in brief: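 Multiplexed transcription-factor reporter assay: HepG2 cells transiently carrying NR-Gal4/GAL4-UAS constructs, 24 h treatment, mRNA quantified by RT-PCR plus capillary electrophoresis fluorescence; activity scored as induction over DMSO.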

[19] = target: human Thyroid Receptor alpha (THRa1), THRA (gene 7067) (UniProt P10827); assay: ATG_THRa1_TRANS: Attagene TRANS-FACTORIAL HepG2 Assay for human Thyroid Receptor alpha (THRa1) (AID 2283014)
Method in brief: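 Reporter transcript induction, read by capillary electrophoresis of 6-FAM-labelled RT-PCR products, reflects activity of a transfected THRa1-Gal4 fusion in HepG2 liver cells. Cells were dosed for 24 h; activity was fitted in the positive direction against DMSO.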

[20] = target: Peroxisome proliferator-activated receptor gamma (Homo sapiens) (UniProt P37231); assay: ATG_PPARg_TRANS: Attagene TRANS-FACTORIAL HepG2 Assay for human Peroxisome Proliferator-activated Receptor-gamma (PPARg) (AID 2283007)
Method in brief: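 After 24 h of chemical exposure, transfected HepG2 cells carrying PPARγ-Gal4 chimera reporter constructs are lysed for RNA. Reporter transcripts are measured by RT-PCR and capillary electrophoresis with fluorescent labelling, and gain of signal is fitted versus DMSO.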

Measured: AC50

Sequence of human Retinoid X Receptor beta (RXRb), RXRB (gene 6257) (P28702 whole entry, looked up, the tested form may be a part): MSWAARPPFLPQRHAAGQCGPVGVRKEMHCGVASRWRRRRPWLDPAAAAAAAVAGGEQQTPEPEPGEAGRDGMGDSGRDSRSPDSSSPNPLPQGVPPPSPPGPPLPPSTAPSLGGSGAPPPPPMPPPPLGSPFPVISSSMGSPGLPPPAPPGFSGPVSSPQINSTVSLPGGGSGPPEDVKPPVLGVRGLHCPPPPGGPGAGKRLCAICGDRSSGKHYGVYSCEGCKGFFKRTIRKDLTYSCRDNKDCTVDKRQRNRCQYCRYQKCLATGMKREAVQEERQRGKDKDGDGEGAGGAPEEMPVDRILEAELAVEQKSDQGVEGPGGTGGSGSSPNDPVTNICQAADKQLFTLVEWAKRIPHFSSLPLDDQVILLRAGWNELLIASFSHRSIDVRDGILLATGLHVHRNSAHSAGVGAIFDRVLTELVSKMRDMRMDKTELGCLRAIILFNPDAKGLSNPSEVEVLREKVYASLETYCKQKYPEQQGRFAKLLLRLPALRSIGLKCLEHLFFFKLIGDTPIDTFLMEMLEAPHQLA
Sequence of human Retinoic Acid Receptor gamma (RARg), RARG (gene 5916) (P13631 whole entry, looked up, the tested form may be a part): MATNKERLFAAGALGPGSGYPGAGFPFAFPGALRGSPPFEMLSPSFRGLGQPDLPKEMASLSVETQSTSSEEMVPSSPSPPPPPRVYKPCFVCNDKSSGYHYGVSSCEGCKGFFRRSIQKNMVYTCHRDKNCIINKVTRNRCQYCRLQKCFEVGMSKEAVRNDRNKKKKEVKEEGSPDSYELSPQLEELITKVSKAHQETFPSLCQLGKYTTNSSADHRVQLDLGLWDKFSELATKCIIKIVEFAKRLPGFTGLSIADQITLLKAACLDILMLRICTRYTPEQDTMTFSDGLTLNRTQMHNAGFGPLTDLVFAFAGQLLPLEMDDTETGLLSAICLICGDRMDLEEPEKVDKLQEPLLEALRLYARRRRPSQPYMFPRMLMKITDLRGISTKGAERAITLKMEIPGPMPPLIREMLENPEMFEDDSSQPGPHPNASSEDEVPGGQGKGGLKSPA
Sequence of E-selectin (Homo sapiens) (P16581 whole entry, looked up): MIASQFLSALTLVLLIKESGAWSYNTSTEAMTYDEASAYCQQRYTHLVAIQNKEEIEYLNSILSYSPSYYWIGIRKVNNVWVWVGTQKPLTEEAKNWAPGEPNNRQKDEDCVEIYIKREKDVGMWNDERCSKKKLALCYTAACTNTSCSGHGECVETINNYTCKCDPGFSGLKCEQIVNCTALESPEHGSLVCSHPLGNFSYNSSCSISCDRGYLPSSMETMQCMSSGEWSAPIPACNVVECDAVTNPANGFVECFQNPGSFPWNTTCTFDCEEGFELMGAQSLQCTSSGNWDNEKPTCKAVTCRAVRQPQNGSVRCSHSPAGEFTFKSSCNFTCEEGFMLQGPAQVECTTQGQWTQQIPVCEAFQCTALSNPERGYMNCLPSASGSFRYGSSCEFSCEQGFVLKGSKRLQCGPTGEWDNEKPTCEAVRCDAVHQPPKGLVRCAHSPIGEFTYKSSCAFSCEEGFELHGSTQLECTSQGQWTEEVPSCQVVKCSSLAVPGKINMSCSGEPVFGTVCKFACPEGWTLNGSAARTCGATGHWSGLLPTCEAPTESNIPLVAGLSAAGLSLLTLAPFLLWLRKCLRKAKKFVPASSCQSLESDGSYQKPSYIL
Sequence of human Peroxisome Proliferator-activated Receptor delta (PPARd), PPARD (gene 5467) (Q03181 whole entry, looked up, the tested form may be a part): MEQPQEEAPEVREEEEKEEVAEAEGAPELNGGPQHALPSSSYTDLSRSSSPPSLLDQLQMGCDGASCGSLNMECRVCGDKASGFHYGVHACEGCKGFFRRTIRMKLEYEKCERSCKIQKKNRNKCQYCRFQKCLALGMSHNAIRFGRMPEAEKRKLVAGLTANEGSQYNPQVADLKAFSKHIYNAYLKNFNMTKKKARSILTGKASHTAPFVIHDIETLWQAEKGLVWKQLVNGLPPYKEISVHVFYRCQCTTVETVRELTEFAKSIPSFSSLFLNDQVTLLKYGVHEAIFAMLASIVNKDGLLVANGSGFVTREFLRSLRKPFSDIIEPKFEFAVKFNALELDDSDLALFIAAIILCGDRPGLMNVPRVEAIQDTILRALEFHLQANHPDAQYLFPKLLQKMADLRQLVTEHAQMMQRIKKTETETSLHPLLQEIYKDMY
Sequence of human RAR-related Orphan Receptor gamma (RORg), RORC (gene 6097) (P51449 whole entry, looked up, the tested form may be a part): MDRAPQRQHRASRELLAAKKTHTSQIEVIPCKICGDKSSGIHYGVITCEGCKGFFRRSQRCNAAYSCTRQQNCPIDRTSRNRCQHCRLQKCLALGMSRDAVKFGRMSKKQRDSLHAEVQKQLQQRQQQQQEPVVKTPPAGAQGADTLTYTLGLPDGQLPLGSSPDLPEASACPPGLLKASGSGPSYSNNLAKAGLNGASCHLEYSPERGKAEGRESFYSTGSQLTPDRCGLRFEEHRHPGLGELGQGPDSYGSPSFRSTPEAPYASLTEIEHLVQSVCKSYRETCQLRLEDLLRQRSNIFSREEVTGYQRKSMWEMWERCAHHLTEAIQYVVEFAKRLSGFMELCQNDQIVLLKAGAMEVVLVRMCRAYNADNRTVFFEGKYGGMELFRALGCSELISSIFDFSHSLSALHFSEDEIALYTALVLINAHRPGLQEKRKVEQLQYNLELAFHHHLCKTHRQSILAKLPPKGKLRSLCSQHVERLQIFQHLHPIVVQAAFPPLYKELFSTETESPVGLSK
Sequence of Peroxisome proliferator-activated receptor gamma (Homo sapiens) (P37231 whole entry, looked up, the tested form may be a part): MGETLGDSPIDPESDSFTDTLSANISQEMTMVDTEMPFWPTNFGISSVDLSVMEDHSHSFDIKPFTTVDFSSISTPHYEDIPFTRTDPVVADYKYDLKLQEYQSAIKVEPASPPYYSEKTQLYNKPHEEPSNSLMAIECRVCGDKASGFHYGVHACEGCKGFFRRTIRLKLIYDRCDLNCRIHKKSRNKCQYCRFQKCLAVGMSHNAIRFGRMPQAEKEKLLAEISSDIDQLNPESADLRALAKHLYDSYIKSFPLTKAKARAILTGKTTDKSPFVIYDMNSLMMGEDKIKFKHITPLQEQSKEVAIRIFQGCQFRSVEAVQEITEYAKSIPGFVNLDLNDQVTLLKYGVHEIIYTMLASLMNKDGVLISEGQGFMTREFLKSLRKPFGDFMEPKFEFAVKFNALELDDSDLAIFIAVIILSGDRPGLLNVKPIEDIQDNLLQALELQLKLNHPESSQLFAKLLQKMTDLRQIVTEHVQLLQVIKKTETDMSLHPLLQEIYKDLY
Sequence of human Thyroid Receptor alpha (THRa1), THRA (gene 7067) (P10827 whole entry, looked up, the tested form may be a part): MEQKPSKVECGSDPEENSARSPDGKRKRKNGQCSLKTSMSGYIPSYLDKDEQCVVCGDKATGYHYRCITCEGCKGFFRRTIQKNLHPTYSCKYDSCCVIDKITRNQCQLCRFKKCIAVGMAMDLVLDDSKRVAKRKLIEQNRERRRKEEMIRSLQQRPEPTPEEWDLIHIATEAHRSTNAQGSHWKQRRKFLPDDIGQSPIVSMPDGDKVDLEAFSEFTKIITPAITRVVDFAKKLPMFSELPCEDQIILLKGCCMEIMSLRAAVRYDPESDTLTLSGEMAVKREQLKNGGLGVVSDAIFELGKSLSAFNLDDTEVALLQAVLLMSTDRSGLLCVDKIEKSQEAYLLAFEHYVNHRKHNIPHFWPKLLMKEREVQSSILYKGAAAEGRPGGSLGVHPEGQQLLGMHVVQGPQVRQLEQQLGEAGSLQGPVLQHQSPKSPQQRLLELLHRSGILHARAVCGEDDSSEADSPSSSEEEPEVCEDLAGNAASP
Sequence of Nuclear receptor subfamily 1 group I member 2 (Homo sapiens) (O75469 whole entry, looked up, the tested form may be a part): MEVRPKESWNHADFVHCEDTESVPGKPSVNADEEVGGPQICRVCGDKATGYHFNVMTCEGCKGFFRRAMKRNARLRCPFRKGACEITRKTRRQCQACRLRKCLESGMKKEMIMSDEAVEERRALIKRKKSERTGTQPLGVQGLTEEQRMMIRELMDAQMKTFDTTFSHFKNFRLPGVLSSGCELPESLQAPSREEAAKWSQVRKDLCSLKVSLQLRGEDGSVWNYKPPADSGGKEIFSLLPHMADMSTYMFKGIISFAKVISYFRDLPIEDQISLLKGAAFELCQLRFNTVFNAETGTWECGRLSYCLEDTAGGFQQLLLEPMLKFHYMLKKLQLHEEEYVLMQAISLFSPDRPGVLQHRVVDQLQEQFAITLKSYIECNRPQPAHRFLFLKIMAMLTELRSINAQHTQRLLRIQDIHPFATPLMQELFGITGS
Sequence of Retinoic acid receptor RXR-alpha (Homo sapiens) (P19793 whole entry, looked up, the tested form may be a part): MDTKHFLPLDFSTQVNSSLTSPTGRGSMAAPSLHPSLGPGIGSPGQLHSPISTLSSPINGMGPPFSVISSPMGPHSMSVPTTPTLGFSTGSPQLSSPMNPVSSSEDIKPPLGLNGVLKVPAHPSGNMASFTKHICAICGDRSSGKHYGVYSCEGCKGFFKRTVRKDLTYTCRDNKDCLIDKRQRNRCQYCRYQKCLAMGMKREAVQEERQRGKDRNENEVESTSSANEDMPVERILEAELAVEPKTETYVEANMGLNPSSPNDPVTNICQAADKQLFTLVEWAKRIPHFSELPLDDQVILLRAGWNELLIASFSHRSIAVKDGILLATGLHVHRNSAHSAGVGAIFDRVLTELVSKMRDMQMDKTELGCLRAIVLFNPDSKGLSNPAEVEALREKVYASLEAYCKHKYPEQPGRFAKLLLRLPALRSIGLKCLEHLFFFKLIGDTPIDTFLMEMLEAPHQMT
Sequence of human Retinoic Acid Receptor beta (RARb), RARB (gene 5915) (P10826 whole entry, looked up): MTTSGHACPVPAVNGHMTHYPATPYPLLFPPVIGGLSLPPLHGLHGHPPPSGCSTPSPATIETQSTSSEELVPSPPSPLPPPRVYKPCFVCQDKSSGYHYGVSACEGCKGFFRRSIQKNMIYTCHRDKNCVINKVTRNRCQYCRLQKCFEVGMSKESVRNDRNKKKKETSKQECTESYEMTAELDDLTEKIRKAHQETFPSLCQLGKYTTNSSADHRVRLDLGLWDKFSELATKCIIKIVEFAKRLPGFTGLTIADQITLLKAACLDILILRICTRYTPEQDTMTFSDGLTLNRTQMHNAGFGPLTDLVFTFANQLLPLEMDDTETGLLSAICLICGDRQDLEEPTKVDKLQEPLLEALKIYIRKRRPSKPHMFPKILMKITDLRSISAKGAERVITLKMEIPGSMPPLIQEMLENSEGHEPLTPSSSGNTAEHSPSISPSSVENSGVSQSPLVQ

CCN(Cc1c(F)cccc1Cl)c1c([N+](=O)[O-])cc(C(F)(F)F)cc1[N+](=O)[O-]
active: [7] 12.9 µM | [8] 3.41 µM | [16] 11.3 µM
not listed: [17] | [18] | [19] | [20]
inactive: all other assays above

CCOC(=O)C(C)Oc1ccc(Oc2cnc3cc(Cl)ccc3n2)cc1 (stereo not drawn)
not listed: [3] | [5] | [6] | [15] | [19] | [20]
inactive: all other assays above

COC(=O)c1ccccc1C(=O)O
inactive: [1] | [2] | [4] | [7] | [8] | [9] | [19] | [13] | [14] | [15] | [16]

C[C@]12CC[C@@H]3c4ccc(O)cc4C[C@@H](CCCCCCCCCS(=O)CCCC(F)(F)C(F)(F)F)[C@H]3[C@@H]1CC[C@@H]2O (stereo partly drawn)
active: [7] 2.05 µM | [8] 494 nM [middle of 4 runs]
not listed: [6] | [9] | [17]
inactive: all other assays above
